# Assay results as given in PubChem BioAssay AID1159580 (chemical genetic matrix, 2015).
# The whole screen tested about 5,500 compounds, of which about 2,000 (36%) were called active. Another 18% or so got no clear call; they are omitted. The list shows a part of the results. Values without a mark were called inactive. Cut-off read from the data, not from the text of the source: active = normalized growth mostly below about 0.91 (no sharp cut-off); inconclusive = no clear call, values can overlap the other calls; inactive = mostly above about 0.92.
# Experiment: chemical genetic growth profiling, strain panel (AID 1159580);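 note: tested at 20 µM; growth read once vehicle control cultures reached saturation at 30 °C; 1 = growth at the plate median or of vehicle wells; lower values mean less growth of the strain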
# Details: growth OD
# [1] = S. cerevisiae deletion strains, locus YBR021W, strain FUR4, active compounds read low
# [2] = S. cerevisiae deletion strains, locus YBR229C, strain ROT2, active compounds read low
# [3] = S. cerevisiae deletion strains, locus YCL029C, strain bik1, active compounds read low
# [4] = S. cerevisiae deletion strains, locus YDL035C, strain GPR1, active compounds read low
# [5] = S. cerevisiae deletion strains, locus YDL074C, strain BRE1, active compounds read low
# [6] = S. cerevisiae deletion strains, locus YDL101C, strain DUN1, active compounds read low
# [7] = S. cerevisiae deletion strains, locus YDL185W, strain tfp1, active compounds read low
# [8] = S. cerevisiae deletion strains, locus YDL192W, strain arf1, active compounds read low
# [9] = S. cerevisiae deletion strains, locus YDR101C, strain arx1, active compounds read low
# [10] = S. cerevisiae deletion strains, locus YDR162C, strain NBP2, active compounds read low
# [11] = S. cerevisiae deletion strains, locus YDR318W, strain mcm21, active compounds read low
# [12] = S. cerevisiae deletion strains, locus YDR388W, active compounds read low
# [13] = S. cerevisiae deletion strains, locus YDR502C, strain sam2, active compounds read low
# [14] = S. cerevisiae deletion strains, locus YEL061C, strain CIN8, active compounds read low
# [15] = S. cerevisiae deletion strains, locus YER110C, active compounds read low
# [16] = S. cerevisiae deletion strains, locus YER167W, strain BCK2, active compounds read low
# [17] = S. cerevisiae deletion strains, locus YGL078C, strain dbp3, active compounds read low
# [18] = S. cerevisiae deletion strains, locus YGL086W, strain mad1, active compounds read low
# [19] = S. cerevisiae deletion strains, locus YGL248W, strain PDE1, active compounds read low
# [20] = S. cerevisiae deletion strains, locus YGR135W, strain pre9, active compounds read low
# [21] = S. cerevisiae deletion strains, locus YGR252W, strain gcn5, active compounds read low
# [22] = S. cerevisiae deletion strains, locus YHR079C, strain IRE1 (second series), active compounds read low
# [23] = S. cerevisiae deletion strains, locus YHR094C, strain hxt1, active compounds read low
# [24] = S. cerevisiae deletion strains, locus YHR129C, strain ARP1, active compounds read low
# [25] = S. cerevisiae deletion strains, locus YHR200W, strain rpn10, active compounds read low
# [26] = S. cerevisiae deletion strains, locus YIL066C, strain RNR3, active compounds read low
# [27] = S. cerevisiae deletion strains, locus YIL073C, strain SPO22, active compounds read low
# [28] = S. cerevisiae deletion strains, locus YIL125W, strain kgd1, active compounds read low
# [29] = S. cerevisiae deletion strains, locus YIR030C, strain dcg1, active compounds read low
# [30] = S. cerevisiae deletion strains, locus YJL095W, strain BCK1, active compounds read low
# [31] = S. cerevisiae deletion strains, locus YJL134W, strain LCB3, active compounds read low
# [32] = S. cerevisiae deletion strains, locus YJL168C, strain set2, active compounds read low
# [33] = S. cerevisiae deletion strains, locus YJL187C, strain SWE1 (second series), active compounds read low
# [34] = S. cerevisiae deletion strains, locus YJR043C, strain POL32, active compounds read low
# [35] = S. cerevisiae deletion strains, locus YKL009W, strain mrt4, active compounds read low
# [36] = S. cerevisiae deletion strains, locus YKL068W, active compounds read low
# [37] = S. cerevisiae deletion strains, locus YKL085W, strain MDH1 (second series), active compounds read low
# [38] = S. cerevisiae deletion strains, locus YKL085W, strain MDH1, active compounds read low
# [39] = S. cerevisiae deletion strains, locus YKL190W, strain CNB1, active compounds read low
# [40] = S. cerevisiae deletion strains, locus YKR001C, strain vps1, active compounds read low
# [41] = S. cerevisiae deletion strains, locus YLR039C, strain RIC1, active compounds read low
# [42] = S. cerevisiae deletion strains, locus YLR058C, strain SHM2, active compounds read low
# [43] = S. cerevisiae deletion strains, locus YLR102C, strain apc9, active compounds read low
# [44] = S. cerevisiae deletion strains, locus YLR262C, strain YPT6, active compounds read low
# [45] = S. cerevisiae deletion strains, locus YLR268W, strain sec22, active compounds read low
# [46] = S. cerevisiae deletion strains, locus YLR330W, strain CHS5, active compounds read low
# [47] = S. cerevisiae deletion strains, locus YLR371W, strain rom2, active compounds read low
# [48] = S. cerevisiae deletion strains, locus YLR418C, strain cdc73, active compounds read low
# [49] = S. cerevisiae deletion strains, locus YML016C, strain PPZ1, active compounds read low
# [50] = S. cerevisiae deletion strains, locus YML032C, strain rad52, active compounds read low
# [51] = S. cerevisiae deletion strains, locus YML124C, strain tub3, active compounds read low
# [52] = S. cerevisiae deletion strains, locus YMR078C, strain ctf18, active compounds read low
# [53] = S. cerevisiae deletion strains, locus YMR223W, strain ubp8, active compounds read low
# [54] = S. cerevisiae deletion strains, locus YMR263W, strain SAP30, active compounds read low
# [55] = S. cerevisiae deletion strains, locus YMR307W, strain GAS1, active compounds read low
# [56] = S. cerevisiae deletion strains, locus YNL067W, strain RPL9B, active compounds read low
# [57] = S. cerevisiae deletion strains, locus YNL128W, strain TEP1, active compounds read low
# [58] = S. cerevisiae deletion strains, locus YNL153C, strain GIM3, active compounds read low
# [59] = S. cerevisiae deletion strains, locus YNL233W, strain BNI4, active compounds read low
# [60] = S. cerevisiae deletion strains, locus YNL250W, strain rad50, active compounds read low
# [61] = S. cerevisiae deletion strains, locus YNL271C, strain bni1, active compounds read low
# [62] = S. cerevisiae deletion strains, locus YNL298W, strain CLA4, active compounds read low
# [63] = S. cerevisiae deletion strains, locus YNL307C, strain MCK1, active compounds read low
# [64] = S. cerevisiae deletion strains, locus YNR052C, strain pop2, active compounds read low
# [65] = S. cerevisiae deletion strains, locus YOL012C, strain htz1
# [66] = S. cerevisiae deletion strains, locus YOL147C, strain pex11, active compounds read low
# [67] = S. cerevisiae deletion strains, locus YOR061W, strain CKA2, active compounds read low
# [68] = S. cerevisiae deletion strains, locus YOR069W, strain VPS5, active compounds read low
# [69] = S. cerevisiae deletion strains, locus YOR136W, strain idh2, active compounds read low
# [70] = S. cerevisiae deletion strains, locus YOR144C, strain elg1, active compounds read low
# [71] = S. cerevisiae deletion strains, locus YOR184W, strain ser1, active compounds read low
# [72] = S. cerevisiae deletion strains, locus YOR316C, strain cot1, active compounds read low
# [73] = S. cerevisiae deletion strains, locus YPR119W, strain clb2, active compounds read low
# [74] = S. cerevisiae deletion strains, locus YPR141C, strain kar3, active compounds read low
# [75] = S. cerevisiae deletion strains, locus YPR163C, strain tif3, active compounds read low
# [76] = S. cerevisiae deletion strains, locus YPR167C, strain met16, active compounds read low
# [77] = S. cerevisiae deletion strains, strain wtn01, active compounds read low
# [78] = S. cerevisiae strains, strain wild type, active compounds read low
structure (smiles),measurement,setting,value
COc1cc(C)c2c(=O)c3c(O)cc(OC)cc3oc2c1,normalized growth,"S. cerevisiae deletion strains, locus YAL013W, strain DEP1, active compounds read low",1.01
same,normalized growth,[1],0.968
same,normalized growth,[2],1.02
same,normalized growth,[3],0.991
same,normalized growth,[4],1.01
same,normalized growth,[5],1.02
same,normalized growth,[6],1.02
same,normalized growth,"S. cerevisiae deletion strains, locus YDL134C, strain PPH21, active compounds read low",1.01
same,normalized growth,[7],0.991
same,normalized growth,[8],0.986
same,normalized growth,[9],0.981
same,normalized growth,"S. cerevisiae deletion strains, locus YDR150W, strain NUM1, active compounds read low",1.02
same,normalized growth,[10],1.02
same,normalized growth,[11],0.986
same,normalized growth,[12],0.981
same,normalized growth,[13],0.982
same,normalized growth,[14],1.01
same,normalized growth,[15],0.977
same,normalized growth,"S. cerevisiae deletion strains, locus YER155C, strain BEM2, active compounds read low",1
same,normalized growth,[16],1.01
same,normalized growth,[17],0.976
same,normalized growth,[18],0.982
same,normalized growth,[19],1.02
same,normalized growth,"S. cerevisiae deletion strains, locus YGR078C, strain PAC10, active compounds read low",1
same,normalized growth,[20],0.977
same,normalized growth,"S. cerevisiae deletion strains, locus YGR229C, strain SMI1, active compounds read low",0.996
same,normalized growth,[21],0.929
same,normalized growth,"S. cerevisiae deletion strains, locus YHR030C, strain SLT2, active compounds read low",1.01
same,normalized growth,[22],0.977
same,normalized growth,[23],0.991
same,normalized growth,[24],1.01
same,normalized growth,[25],0.975
same,normalized growth,[26],1.01
same,normalized growth,[27],0.967
same,normalized growth,[28],0.984
same,normalized growth,[29],0.994
same,normalized growth,[30],0.995
same,normalized growth,[31],1.01
same,normalized growth,[32],0.982
same,normalized growth,[33],1.02
same,normalized growth,[34],0.999
same,normalized growth,"S. cerevisiae deletion strains, locus YJR075W, strain HOC1, active compounds read low",1.01
same,normalized growth,[35],0.984
same,normalized growth,[36],0.993
same,normalized growth,[37],1.03
same,normalized growth,[38],1.03
same,normalized growth,[39],1.01
same,normalized growth,[40],0.982
same,normalized growth,[41],1.04
same,normalized growth,[42],1.02
same,normalized growth,[43],0.982
same,normalized growth,[44],1.04
same,normalized growth,[45],0.987
same,normalized growth,[46],1.02
same,normalized growth,"S. cerevisiae deletion strains, locus YLR342W, strain FKS1 (second series), active compounds read low",0.996
same,normalized growth,[47],0.984
same,normalized growth,[48],0.981
same,normalized growth,[49],1.02
same,normalized growth,[50],0.978
same,normalized growth,[51],0.985
same,normalized growth,[52],0.993
same,normalized growth,[53],0.98
same,normalized growth,[54],1.01
same,normalized growth,[55],0.976
same,normalized growth,[56],1.01
same,normalized growth,[57],1.01
same,normalized growth,[58],1.01
same,normalized growth,[59],1.01
same,normalized growth,[60],0.992
same,normalized growth,[61],0.98
same,normalized growth,[62],0.976
same,normalized growth,[63],0.981
same,normalized growth,"S. cerevisiae deletion strains, locus YNL322C, strain KRE1, active compounds read low",1.01
same,normalized growth,[64],0.978
same,normalized growth,"S. cerevisiae deletion strains, locus YOL006C, strain TOP1, active compounds read low",1.05
same,normalized growth,[65],1.37
same,normalized growth,[66],0.985
same,normalized growth,[67],1.02
same,normalized growth,[68],1.01
same,normalized growth,[69],0.979
same,normalized growth,[70],0.99
same,normalized growth,[71],0.969
same,normalized growth,[72],0.982
same,normalized growth,"S. cerevisiae deletion strains, locus YPL055C, strain LGE1, active compounds read low",1.01
same,normalized growth,"S. cerevisiae deletion strains, locus YPL241C, strain CIN2, active compounds read low",0.99
same,normalized growth,[73],0.98
same,normalized growth,[74],1
same,normalized growth,[75],0.988
same,normalized growth,[76],0.985
same,normalized growth,[77],0.986
same,normalized growth,[78],1.01
COc1cc(C)c2c(=O)c3c(O)cc(O)cc3oc2c1,normalized growth,[1],0.936
same,normalized growth,[2],0.975
same,normalized growth,[3],0.95
same,normalized growth,[4],0.994
same,normalized growth,[5],0.95
same,normalized growth,[6],0.974
same,normalized growth,[7],0.955
same,normalized growth,[8],0.891 (active)
same,normalized growth,[9],0.943
same,normalized growth,[10],0.967
same,normalized growth,[11],0.906 (active)
same,normalized growth,[12],0.941
same,normalized growth,[13],0.92 (active)
same,normalized growth,[14],1.02
same,normalized growth,[15],0.948
same,normalized growth,[16],0.983
same,normalized growth,[17],0.946
same,normalized growth,[18],0.904 (active)
same,normalized growth,[19],0.934
same,normalized growth,[20],0.93
same,normalized growth,[21],0.764 (active)
same,normalized growth,[22],0.925 (active)
same,normalized growth,[23],0.961
same,normalized growth,[24],0.995
same,normalized growth,[25],0.904 (active)
same,normalized growth,[26],0.986
same,normalized growth,[27],0.923
same,normalized growth,[28],0.957
same,normalized growth,[29],0.953
same,normalized growth,[30],0.829
same,normalized growth,[31],0.981
same,normalized growth,[32],0.975
same,normalized growth,[33],0.953
same,normalized growth,[34],0.979
same,normalized growth,[35],0.911
same,normalized growth,[36],0.971
same,normalized growth,[37],0.952
same,normalized growth,[38],0.952
same,normalized growth,[39],1
same,normalized growth,[40],0.871 (active)
same,normalized growth,[41],0.865
same,normalized growth,[42],0.941
same,normalized growth,[43],0.969
same,normalized growth,[44],0.846
same,normalized growth,[45],0.941
same,normalized growth,[46],0.973
same,normalized growth,[47],0.936
same,normalized growth,[48],0.815 (active)
same,normalized growth,[49],0.974
same,normalized growth,[50],0.829 (active)
same,normalized growth,[51],0.967
same,normalized growth,[52],0.954
same,normalized growth,[53],0.884 (active)
same,normalized growth,[54],0.979
same,normalized growth,[55],0.752
same,normalized growth,[56],0.992
same,normalized growth,[57],0.985
same,normalized growth,[58],0.989
same,normalized growth,[59],0.86 (active)
same,normalized growth,[60],0.889 (active)
same,normalized growth,[61],0.953
same,normalized growth,[62],0.962
same,normalized growth,[63],0.868 (active)
same,normalized growth,[64],0.933
same,normalized growth,[65],0.866
same,normalized growth,[66],0.923 (active)
same,normalized growth,[67],0.982
same,normalized growth,[68],0.997
same,normalized growth,[69],0.925
same,normalized growth,[70],0.954
same,normalized growth,[71],0.918
same,normalized growth,[72],0.96
same,normalized growth,[73],0.956
same,normalized growth,[74],0.958
same,normalized growth,[75],0.896 (active)
same,normalized growth,[76],0.883 (active)
same,normalized growth,[77],0.919
same,normalized growth,[78],0.932
